Reference: PubChem BioAssay
Several values for one entry are separate records, joined by “and”; a condition that tells them apart may be missing. Equal values may be shown once. Values without a mark were called inactive.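 The calls were made as follows: active = z-score of at least 1.8 in each of two replicates, scored against plate mean and spread of sample wells; inactive = the rest.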

Assay: galactose survival enhancers in mitochondrial complex I cybrids – cell-based, galactose medium, ATP luminescence, primary screen (AID 1645843);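 also: positive z means more ATP and so rescue of galactose-driven cybrid death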
Conditions: complex I mutant cybrid cells, 72 h, active compounds read high

SMILES	z-score
O=c1c(-c2ccc(O)cc2)coc2cc(O)ccc12	0.775 and 0.485
NC(=O)c1cccc(N)c1	0.345 and 1.35
O=C(O)c1cc([N+](=O)[O-])ccc1NCCCc1ccccc1	0.305 and -0.425
C[C@@]12C(=O)OC(=O)[C@]1(C)[C@H]1CC[C@@H]2O1	-0.755
CCOC(=O)C1=C(O)C(=O)N(Cc2ccccc2)C1	0.685 and -0.055
CCCC(=O)Nc1ncnc2c1ncn2[C@@H]1O[C@@H]2COP(=O)(O)O[C@H]2[C@H]1OC(=O)CCC	0.335
CC(CCc1ccc(O)cc1)NCCc1ccc(O)c(O)c1 (stereo not drawn)	-1.02 and -0.96 and -2.02
CCN1CCCC1CNC(=O)c1cc(S(N)(=O)=O)ccc1OC (stereo not drawn)	0.32 and 0.4 and 0.185
